# Inconclusive results are not listed. Where a call stands in place of a potency, no number is given. Calls of active or inactive are those of the source. Unless noted, calls follow the shape of the dose curve; as a rule, active = well fitted curve in the direction sought with a large enough effect in the repeat runs; inconclusive = weak or mixed curves; inactive = no such curve, though single readings can be large; an effect the other way counts as inactive or inconclusive.
# Experiments:
# [1] = molecular target: Luciferin 4-monooxygenase (Photinus pyralis) (UniProt P08659); test: qHTS assay to identify small molecule inhibitors of firefly luciferase (AID 1224835); also: nearly all actives have a fitted effect of over 25% in size; settings: purified P. pyralis luciferase, luminescence inhibition; series mostly up to 115 µM
# Luciferin 4-monooxygenase (Photinus pyralis), sequence (P08659 whole entry, looked up): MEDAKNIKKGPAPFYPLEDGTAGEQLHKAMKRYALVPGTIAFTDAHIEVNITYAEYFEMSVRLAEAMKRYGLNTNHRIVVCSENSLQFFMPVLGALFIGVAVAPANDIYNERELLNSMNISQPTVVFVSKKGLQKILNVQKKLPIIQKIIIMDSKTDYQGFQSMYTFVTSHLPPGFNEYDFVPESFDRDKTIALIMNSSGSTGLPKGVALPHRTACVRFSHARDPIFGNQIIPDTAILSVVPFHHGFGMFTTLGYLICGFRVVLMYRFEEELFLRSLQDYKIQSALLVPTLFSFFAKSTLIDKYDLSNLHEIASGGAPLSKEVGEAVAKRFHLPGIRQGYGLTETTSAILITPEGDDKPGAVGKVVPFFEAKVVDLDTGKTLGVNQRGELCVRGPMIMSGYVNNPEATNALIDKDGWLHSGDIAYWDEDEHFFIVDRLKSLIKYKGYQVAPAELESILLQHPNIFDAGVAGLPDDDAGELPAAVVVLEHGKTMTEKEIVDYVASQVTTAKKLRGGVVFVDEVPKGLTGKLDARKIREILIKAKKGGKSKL
# How it was run: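 Biochemical qHTS: compounds run as interplate titrations against purified firefly enzyme, with D-luciferin and ATP each at its KM concentration. Light output recorded by CCD imaging.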
# [2] = qHTS assay to identify small molecule agonists of the constitutive androstane receptor (CAR) signaling pathway - cell viability counter screen (AID 1224836); settings: HepG2-CYP2B6-hCAR viability, CellTiter-Fluor, 23 h, PK11195 added to every well; series mostly up to 92.4 µM; also: nearly all actives have a fitted effect of over 45% in size
# How it was run: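 Compound titrations (15 concentrations) went onto HepG2-CYP2B6-hCAR cells 4 h after seeding, alongside PK11195 at a final 0.75 uM; a 23 h, 37 C/5% CO2 incubation preceded CellTiter-Fluor viability measurement.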
# [3] = qHTS assay to identify small molecule antagonists of the constitutive androstane receptor (CAR) signaling pathway - cell viability counter screen (AID 1224837); settings: HepG2-CYP2B6-hCAR viability, CellTiter-Fluor, 23 h, co-treated with 50 nM CITCO; series mostly up to 92.4 µM; also: nearly all actives have a fitted effect of over 45% in size
# How it was run: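 Using CellTiter-Fluor, viability is scored in HepG2 cells stably carrying hCAR and a 2.2kb CYP2B6 reporter after 23 hr compound exposure across 15 concentrations, with CITCO present at 50 nM.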
# [4] = qHTS assay to identify small molecule antagonists of the estrogen related receptor signaling pathway with the pleiotropic PPARgamma coactivator (PGC) from Tox21 10K library (AID 1224841; call rule not given here; also: actives are mostly falling curves and most rising ones were filed inactive; nearly all actives have a fitted effect of over 50% in size; also: potency is read from the fitted curve at half-maximal effect); settings: PGC/ERR reporter cell line, ONE-Glo luciferase, 18 h; series mostly up to 92.4 µM
# How it was run: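 Each well held 2,000 PGC/ERR cells, pre-incubated six hours (37 C, 5% CO2). Test substances in DMSO were added by pin tool and left for 18 h at 37 C before luciferase detection by One-Glo.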
# [5] = molecular target: Nuclear receptor subfamily 1 group I member 3 (Homo sapiens) (UniProt Q14994); test: qHTS assay to identify small molecule agonists of the constitutive androstane receptor (CAR) signaling pathway (AID 1224839); settings: HepG2 hCAR CYP2B6-luciferase, agonist mode, 24 h; series mostly up to 92.4 µM; also: nearly all actives have a fitted effect of over 15% in size; also: potency is read from the fitted curve at half-maximal effect;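 as to activation: HepG2 cells stably carrying human CAR and a CYP2B6 luciferase reporter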
# Nuclear receptor subfamily 1 group I member 3 (Homo sapiens), sequence (Q14994 whole entry, looked up): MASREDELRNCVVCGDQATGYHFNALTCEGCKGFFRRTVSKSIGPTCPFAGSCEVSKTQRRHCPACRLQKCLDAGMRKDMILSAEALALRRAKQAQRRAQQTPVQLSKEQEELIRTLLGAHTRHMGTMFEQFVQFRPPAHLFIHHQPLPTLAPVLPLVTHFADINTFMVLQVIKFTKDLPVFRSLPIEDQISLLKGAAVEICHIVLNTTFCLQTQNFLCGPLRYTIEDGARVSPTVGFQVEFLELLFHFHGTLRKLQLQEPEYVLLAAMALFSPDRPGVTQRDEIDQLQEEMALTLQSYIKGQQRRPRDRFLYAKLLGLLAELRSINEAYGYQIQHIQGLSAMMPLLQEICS
# How it was run: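 In this screen, CAR-driven CYP2B6 promoter activity is measured by luminescence in HepG2-CYP2B6-hCAR cells after 24 h with test compounds and 0.75 uM PK11195 (final concentration).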
# [6] = qHTS assay to identify small molecule agonists of the estrogen related receptor signaling pathway with the pleiotropic PPARgamma coactivator (PGC) from Tox21 10K library (AID 1224842); settings: PGC/ERR reporter cell line, luciferase ONE-Glo, 18 h; series mostly up to 92.4 µM; also: nearly all actives have a fitted effect of over 15% in size
# How it was run: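 PGC/ERR reporter cell line, 2,000 cells per well, incubated 6 h at 37 C before 23 nL compound in DMSO was added. After 18 h at 37 C, One-Glo luminescence read following 30 min at room temperature.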
# [7] = qHTS assay to identify small molecule agonists of the hypoxia (HIF-1) signaling pathway - cell viability counter screen (AID 1224844; calls by dose curve; also: nearly all actives have a fitted effect of over 50% in size); settings: HRE-bla ME-180 viability, CellTiter-Glo luminescence, 17 h; series mostly up to 76.8 µM
# How it was run: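 Multiplexed with the HRE beta-lactamase assay, this viability read used CellTiter-Glo luminescence (30 min, RT) on HRE-bla ME-180 cells treated 17 hrs with compounds in 0.5% dialyzed FBS medium.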
# [8] = qHTS assay to identify small molecule agonists of H2AX (AID 1224845; active = well fitted activation curve with a large enough effect in the signal ratio in the repeat runs, not every such curve was filed as active; the % refers to the signal ratio); settings: CHO-K1 phospho-H2AX Ser139 HTRF, 3 h; series mostly up to 154 µM
# How it was run: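 Wild-type CHO-K1 cells, plated overnight, exposed 3hr at 37C to 15 concentrations (0.76% DMSO final). Lysed, then HTRF anti-pH2AX (S139) cryptate and anti-H2AX-d2 antibodies, 24 hr room temperature; 665/620 nm emission read.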
# [9] = qHTS assay to identify small molecule agonists of the hypoxia (HIF-1) signaling pathway (AID 1224846; active = well fitted activation curve with a large enough effect in the signal ratio in the repeat runs, not every such curve was filed as active; the % refers to the signal ratio); settings: HRE-bla ME-180 cells, beta-lactamase ratio, 17 h; series mostly up to 76.8 µM
# How it was run: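 Hypoxia-pathway activation was scored as increased beta-lactamase from an HRE-controlled reporter in ME-180 cells; plated at 2,000 cells per well with 0.5% dialyzed FBS, they were exposed 17 hrs to compounds and then given CCF4-AM.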
# [10] = qHTS assay to identify small molecule agonists of H2AX - cell viability counter screen (AID 1224847; calls by dose curve; also: nearly all actives have a fitted effect of over 30% in size; also: potency is read from the fitted curve at half-maximal effect); settings: CHO-K1 viability, CellTiter-Glo luminescence, 3 h; series mostly up to 154 µM
# How it was run: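 Read-out: CellTiter-Glo luminescence, 30 min RT. Cells: wild-type CHO-K1, 1000/well, 10% FBS, plated overnight at 37C. Treatment: 15 concentrations, 3 hr, 37C, 0.76% DMSO.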
# [11] = molecular target: Nuclear receptor subfamily 1 group I member 3 (Homo sapiens) (UniProt Q14994); test: qHTS assay to identify small molecule antagonists of the constitutive androstane receptor (CAR) signaling pathway (AID 1224838); settings: HepG2-CYP2B6-hCAR luciferase, CITCO-stimulated, 24 h; series mostly up to 92.4 µM;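 also: HepG2 cells stably expressing hCAR with CYP2B6 luciferase reporter stimulated by CITCO; nearly all actives have a fitted effect of over 40% in size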
# How it was run: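 Reporter luminescence was quantified after 24 h exposure of hCAR/CYP2B6-2.2kb double-stable HepG2 cells to compounds at 15 concentrations in the presence of 50 nM CITCO final.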
# [12] = molecular target: Thyrotropin receptor (Homo sapiens) (UniProt P16473); test: qHTS assay to identify small molecule agonists of the thyroid stimulating hormone receptor (TSHR) signaling pathway (AID 1224843; calls by dose curve; also: nearly all actives have a fitted effect of over 45% in size); settings: TSHR-HEK293 cells, cAMP HTRF, agonist mode, 30 min; series mostly up to 92.4 µM
# Thyrotropin receptor (Homo sapiens), sequence (P16473 whole entry, looked up): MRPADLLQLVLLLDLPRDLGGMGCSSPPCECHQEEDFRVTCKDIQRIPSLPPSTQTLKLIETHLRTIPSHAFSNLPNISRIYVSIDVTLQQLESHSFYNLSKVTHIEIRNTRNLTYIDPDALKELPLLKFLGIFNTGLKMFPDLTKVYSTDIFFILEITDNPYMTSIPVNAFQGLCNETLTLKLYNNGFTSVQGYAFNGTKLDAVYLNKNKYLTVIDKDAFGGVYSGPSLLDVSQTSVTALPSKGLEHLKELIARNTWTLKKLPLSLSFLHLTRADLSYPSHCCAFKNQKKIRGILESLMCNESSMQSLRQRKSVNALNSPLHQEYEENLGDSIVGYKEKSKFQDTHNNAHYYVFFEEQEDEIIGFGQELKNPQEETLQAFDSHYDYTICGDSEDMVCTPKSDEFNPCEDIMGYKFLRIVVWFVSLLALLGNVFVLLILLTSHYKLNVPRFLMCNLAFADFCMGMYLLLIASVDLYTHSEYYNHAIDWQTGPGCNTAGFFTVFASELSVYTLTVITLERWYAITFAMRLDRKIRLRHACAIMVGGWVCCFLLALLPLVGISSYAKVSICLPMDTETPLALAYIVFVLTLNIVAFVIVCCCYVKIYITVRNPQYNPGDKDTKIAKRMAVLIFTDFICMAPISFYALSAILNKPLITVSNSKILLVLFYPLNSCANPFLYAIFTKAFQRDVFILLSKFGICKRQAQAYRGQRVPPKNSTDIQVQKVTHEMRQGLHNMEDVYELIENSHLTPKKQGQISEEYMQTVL
# How it was run: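 TSHR-HEK293 cells in agonist mode, 30 min room-temperature step, then cAMP measured by competitive HTRF (cAMP-d2 with anti-cAMP cryptate) after 1 h at room temperature. Tested at 15 concentrations in triplicate.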
smiles,measurement,setting,value
COc1cc([C@@H]2c3cc4c(cc3[C@@H](O[C@@H]3O[C@@H]5CO[C@@H](C)O[C@H]5[C@H](O)[C@H]3O)[C@H]3COC(=O)[C@H]23)OCO4)cc(OC)c1O,Potency,[1],inactive
same,Potency,[2],inactive
same,Potency,[3],inactive
same,Potency,[4],inactive
O=c1[nH]cccc1O,Potency,[1],inactive
same,Potency,[2],inactive
same,Potency,[3],inactive
same,Potency,[5],inactive
same,Potency,[4],inactive
same,Potency,[6],inactive
same,Potency,[7],inactive
same,Potency,[8],inactive
same,Potency,[9],inactive
same,Potency,[10],inactive
Oc1cccc2c(O)cccc12,Potency,[11],inactive
same,Potency,[5],30.6 µM (active)
same,Potency,[4],2.73 µM (active)
same,Potency,[6],inactive
same,Potency,[12],inactive
CS(=O)(=O)c1ccc([C@@H](CC2CCCC2)C(=O)Nc2cnccn2)cc1Cl,Potency,[10],101 µM (active)

# Reference: PubChem BioAssay (Tox21)
